About 60 (0.4%) of roughly 15,000 compounds were called active. This excerpt belongs to a sample that is enriched for actives. Values without a mark were called inactive. No stated cut-off is given here; in the data, active means activation above about 2.2%; inactive means the rest.
Experiment: agonists of NOTCH signaling (AID 434982)
Settings: NOTCH signaling luciferase reporter cells, luminescence; at 2.5 µM; active compounds read high

Row | Structure (SMILES) | activation
1 | N#CC(C#N)=Cc1cccn1-c1ccc(C(F)(F)F)cc1 | -0.29%
2 | CC(C)c1ccc(NNS(=O)(=O)c2ccc(Cl)c(Cl)c2)cc1 | -0.45%
3 | CCOC(=O)c1cc(CC)sc1NC(=O)c1cccnc1Oc1ccccc1 | 0.22%
4 | NNC(=O)c1cc(OCC(F)(F)F)nc(OCC(F)(F)F)c1 | -0.48%
5 | COC(=O)c1c(C(=O)OC)c2n(c1C)CCS2 | 3.54% (active)
6 | CCOC(=O)c1sc(SCCS(=O)(=O)c2ccc(Cl)cc2)c(C#N)c1-c1ccccc1 | -0.58%
7 | CS(=O)(=O)Nc1ccc(/C(N)=N/OC(=O)c2cccs2)cc1 | -0.39%
8 | COC(=O)c1ccccc1NC(=O)c1ccc(Oc2cc(Cl)cc(Cl)c2)o1 | -0.31%
9 | COC(=O)c1sccc1S(=O)(=O)Nc1ccccc1Sc1ncnc2c(C)csc12 | -0.68%
10 | Cc1cc(C)nc(NC(=S)c2ccc(NC(=O)/C=C/C(=O)O)cc2)n1 | -0.56%
11 | O=C(CN1CCOCC1)NNC(=O)c1cccs1 | -0.03%
12 | CNC(=S)NNC(=O)c1cc(C)on1 | -0.11%
13 | CCOC(=O)/C=C(/Nc1ccccc1SC)c1ccccc1 | -0.36%
14 | O=C(O)C1CC2CC1CCC2O (stereo not given) | -0.37%
15 | Cc1ncn2cc(-c3ccc(Cl)cc3Cl)[nH]c(=O)c12 | -0.34%
16 | CC(=O)N1c2ccccc2C=Cc2ccccc21 | -5.39%
17 | Fc1ccc(NC(=S)N2CCN=C2Nc2ccc(F)cc2)cc1 | -1.11%
18 | NC(=O)C1CCN(CC(O)CSc2ccc(F)cc2)CC1 (stereo not given) | -5.86%
19 | COc1ccc(NC(=S)Nc2ccc(F)cc2F)c([N+](=O)[O-])c1 | -0.83%
20 | CCOC(=O)CCSc1cc(-n2cccc2)c(Cl)cc1[N+](=O)[O-] | -0.25%
21 | Cc1nc2ccccn2c1C(=O)N/N=C/c1cn(-c2ccccc2)nc1-c1cccs1 | -0.2%
22 | O=C(/C(=N\N=C\c1ccc2c(c1)OCO2)c1ccccc1)c1ccccc1 | -0.24%
23 | NNC(=O)c1csc(-c2ccc(C(F)(F)F)cn2)n1 | -0.19%
24 | COC(=O)/C(=C/c1ccccc1)c1ccccc1 | -0.19%
25 | NC(=O)C1CCN(CC(O)COc2ccc(Cl)c(Cl)c2)CC1 (stereo not given) | -0.63%

Row | Structure (SMILES) | activation
26 | Cc1noc(C)c1C(=O)c1c(C)[nH]n(-c2ccccc2)c1=O | 0.14%
27 | Oc1ccccc1C=NCCCN=Cc1ccccc1O | -0.99%
28 | CC1=NOC(=O)/C1=C\c1ccccc1 | -0.92%
29 | Cc1noc(C)c1S(=O)(=O)NCc1cc(F)cc2c1OCOC2 | -0.53%
30 | O=C(O)c1ncoc1-c1cccc(Cl)c1 | -0.29%
31 | CCOc1c(N2CCCCC2)c(=O)c1=O | -0.13%
32 | O=C1Nc2ccccc2C12NNC(=S)NN2 | -0.45%
33 | Cc1onc(-c2ccccc2Cl)c1NC(=O)N1c2ccc(F)cc2CCC1C (stereo not given) | -0.44%
34 | CC(=O)/C(=C\N(C)C)c1ncccc1[N+](=O)[O-] | 0%
35 | CNC(=S)Nc1cscc1S(=O)(=O)c1ccc(Cl)cc1 | -0.17%
36 | Cn1cc(Cl)c(/C=C(\C#N)C(N)=O)n1 | -0.29%
37 | CCOC(=O)C(=CNNc1ccc(C(=O)O)cc1[N+](=O)[O-])C(=O)OCC | -0.57%
38 | CSc1sc(C(=O)Nc2cccc(Cl)c2)c(-c2cccs2)c1C#N | -0.76%
39 | Cc1ccc(Oc2c(C)[nH]c(=S)[nH]c2=O)cc1 | -0.61%
40 | O=C(Nc1ccccc1N1CCOCC1)NC1CCN(C(=O)OCc2ccccc2)CC1 | -0.87%
41 | Cn1c(=O)c2c(ncn2Cc2nnc(-c3ccccc3)o2)n(C)c1=O | -0.05%
42 | N#Cc1cc([N+](=O)[O-])c(N2CCCC2)cc1N1CCCC1 | -0.6%
43 | CCOC(=O)C(=CNc1cc(C(F)(F)F)ccc1NCc1ccccc1)C(=O)OCC | -0.25%
44 | COC(=O)c1ccc(S(=O)(=O)N2CCN(c3ccc([N+](=O)[O-])cn3)CC2)n1C | 0.16%
45 | Cc1cc(-c2nc(C(=O)NN3CCCCC3)cs2)no1 | -0.7%
46 | N/C(=N\OCc1noc(-c2ccsc2)n1)c1ccc(C(F)(F)F)cc1 | -0.33%
47 | c1ccc(-c2nsc(N3CCNCC3)n2)cc1 | 0.94%
48 | CCOC(=O)c1ccc(NC)c(N)c1 | -0.75%
49 | COC(=O)c1ccc(S(=O)(=O)NNC(=O)c2cn3cc(C(F)(F)F)cc(Cl)c3n2)n1C | 3.18% (active)
50 | N#Cc1c(-c2ccccc2)c(-c2ccccc2)n[nH]c1=O | -0.27%

Row | Structure (SMILES) | activation
51 | Cc1cc(C(=O)NCCNS(=O)(=O)c2ccc(Cl)cc2)c(C)o1 | -0.14%
52 | N/C(Cc1cccs1)=N\OC(=O)c1ccccc1 | -0.76%
53 | O=C(Sc1ccccc1)c1ccc(C(F)(F)F)cc1 | -0.46%
54 | O=C1c2cc(S(=O)(=O)Oc3ccccc3)ccc2-c2ccc(S(=O)(=O)Oc3ccccc3)cc21 | -1.18%
55 | N#Cc1nccnc1N1CCN(C(=O)c2ccccc2)CC1 | -0.2%
56 | O=C(N/N=C/c1cccs1)C(=O)Nc1ccc(Cl)c(Cl)c1 | -0.5%
57 | CN(NS(=O)(=O)c1ccc(C(F)(F)F)cc1)c1cnn(C)c(=O)c1Cl | -0.2%
58 | CNC(=S)NNC(=O)CSc1cccs1 | 1.08%
59 | Cc1ccc(OC(=O)c2cccc([N+](=O)[O-])c2)c(Br)c1 | 0.36%
60 | O=C(O)/C=C/C(=O)Nc1ccc(NC(=O)c2ccccc2O)cc1 | 0.22%
61 | CCCN(CCC)S(=O)(=O)c1ccc(C(=O)Oc2c(C)cccc2OC)cc1 | 0.36%
62 | Cc1nc(-c2ncc(-c3ccccc3)o2)c(C(F)(F)F)o1 | -4.8%
63 | COc1cc(C=C(C#N)C#N)cc(OC(C)=O)c1OC(C)=O | -0.27%
64 | N#Cc1ccc(Oc2ccc(Cl)cc2)c([N+](=O)[O-])c1 | -0.29%
65 | CCOC(=O)CCC(=O)OC(C(=O)c1ccccc1)c1ccccc1 (stereo not given) | -0.16%
66 | COC(=O)c1cc(OC)c(OC)cc1NC(=O)CSc1ccc(Cl)cc1 | -0.78%
67 | COC(=O)c1scc(S(=O)(=O)Cc2ccco2)c1N/N=C(\C#N)S(=O)(=O)C(C)C | 0.15%
68 | O=C(c1ccc(C#Cc2ccccc2)o1)N1CCCCC1 | -0.2%
69 | Cn1cc(Br)c(-c2cccc(NC(=O)c3ccccc3Cl)c2)n1 | -0.38%
70 | O=c1[nH]cc(Br)c(=O)[nH]1 | -0.83%
71 | COCCCN/C(SCc1c(F)cccc1Cl)=C(\C#N)C(N)=O | 0.49%
72 | COc1ccc2cc(/C(C)=N/OC(=O)Nc3ccccc3)ccc2c1 | 0.13%
73 | O=c1o[nH]c(-c2ccccc2)c1N=Nc1c(F)cccc1Cl | 0.09%
74 | CN(C)/C=C1/C(=O)NN=C1CSc1ccc(Cl)cc1 | -0.25%
75 | O=C(Cc1cc(F)cc(F)c1)n1nccc1-c1cccs1 | -0.68%

Row | Structure (SMILES) | activation
76 | COc1ccc(Cc2nc(C(C)(C)C)cs2)cc1 | 0.28%
77 | O/N=C/c1ccc(F)c(Cl)c1 | 0.44%
78 | O=S(=O)(c1ccc(Cl)cc1)n1nccc1/C=C/c1cccs1 | 0.05%
79 | CCOC(=O)/C(C#N)=C/NNc1c(C)csc1C(=O)OC | 0.05%
80 | O=C(O)C#Cc1cccc2ccccc12 | -0.45%
81 | CC(=O)Nc1cccc([N+](=O)[O-])c1 | 6.11% (active)
82 | CC(=O)NC12CC3(C)CC(C)(CC(C)(C3)C1)C2 | 1.34%
83 | O=c1[nH]/c(=C/c2ccc(OC(F)(F)F)cc2)c(=O)[nH]/c1=C/c1ccc(OC(F)(F)F)cc1 | -0.83%
84 | Cn1cnc([N+](=O)[O-])c1N1CCN(C(c2ccccc2)c2ccccc2)CC1 | -0.25%
85 | Cn1nccc1NC(=O)CC(CC(=O)O)c1ccccc1 (stereo not given) | 0.57%
86 | Clc1ccc(C=NCc2cccnc2)c(Cl)c1 | -0.28%
87 | CN(n1cnc2ccccc2c1=O)S(=O)(=O)c1cc(Cl)sc1Cl | -0.39%
88 | Nc1nc(C23CC4CC(CC(C4)C2)C3)cs1 | -0.6%
89 | COC(=O)C1=C(NNc2ncc(Cl)cc2C(F)(F)F)CSC1 | -0.05%
90 | Cc1c(S(=O)(=O)N2CCOCC2)ccc(Cl)c1F | -1.27%
91 | COC(=O)c1ccc2snnc2c1 | -0.29%
92 | COc1ccc(C(=O)NNC(=O)c2c(OC)cc(C(F)(F)F)cc2C(F)(F)F)cc1 | 0.11%
93 | CC(C)(C)c1csc(Sc2ccc([N+](=O)[O-])cc2[N+](=O)[O-])n1 | -0.69%
94 | Oc1ccccc1C=Nc1ccc(F)cc1 | -0.14%
95 | Cc1ccc(S(=O)(=O)N/N=C/c2ccc(O)cc2O)cc1 | -0.7%
96 | Cc1noc(C)c1C(=O)Oc1cccc2cccnc12 | 0.63%
97 | CCOC(=O)C(=CNc1ccc2n[nH]nc2c1)C(=O)OCC | -0.78%
98 | FC(F)(F)c1cc(-c2ccc(Br)cc2)n[nH]1 | 0.22%
99 | CSc1cccc(NC(=O)C(=O)NCCc2ccccn2)c1 | -1.05%
100 | c1ccc(C2=NCCN=C2c2ccccc2)cc1 | 0.16%

Reference: PubChem BioAssay AID434982 (The Scripps Research Institute Molecular Screening Center, 2010)
